Results as given in publication PMC4336329 (PLoS ONE, 2015).
Screen size: about 310,000 compounds; about 14,000 (4.5%) showed an effect of 50% or more. Effects have a minus sign here. This is one part of a sample in which strong results are shown more often than they occur.

biological target: human ether-à-go-go-related gene (hERG) potassium channel (human, UniProt Q12809); experiment: primary screen, population patch clamp on CHO cells stably expressing hERG; higher = less effect of the substance
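Also: peak tail current of the secondary pulse compared with the same well before compound.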

Chain of human ether-à-go-go-related gene (hERG) potassium channel (Q12809 whole entry, looked up): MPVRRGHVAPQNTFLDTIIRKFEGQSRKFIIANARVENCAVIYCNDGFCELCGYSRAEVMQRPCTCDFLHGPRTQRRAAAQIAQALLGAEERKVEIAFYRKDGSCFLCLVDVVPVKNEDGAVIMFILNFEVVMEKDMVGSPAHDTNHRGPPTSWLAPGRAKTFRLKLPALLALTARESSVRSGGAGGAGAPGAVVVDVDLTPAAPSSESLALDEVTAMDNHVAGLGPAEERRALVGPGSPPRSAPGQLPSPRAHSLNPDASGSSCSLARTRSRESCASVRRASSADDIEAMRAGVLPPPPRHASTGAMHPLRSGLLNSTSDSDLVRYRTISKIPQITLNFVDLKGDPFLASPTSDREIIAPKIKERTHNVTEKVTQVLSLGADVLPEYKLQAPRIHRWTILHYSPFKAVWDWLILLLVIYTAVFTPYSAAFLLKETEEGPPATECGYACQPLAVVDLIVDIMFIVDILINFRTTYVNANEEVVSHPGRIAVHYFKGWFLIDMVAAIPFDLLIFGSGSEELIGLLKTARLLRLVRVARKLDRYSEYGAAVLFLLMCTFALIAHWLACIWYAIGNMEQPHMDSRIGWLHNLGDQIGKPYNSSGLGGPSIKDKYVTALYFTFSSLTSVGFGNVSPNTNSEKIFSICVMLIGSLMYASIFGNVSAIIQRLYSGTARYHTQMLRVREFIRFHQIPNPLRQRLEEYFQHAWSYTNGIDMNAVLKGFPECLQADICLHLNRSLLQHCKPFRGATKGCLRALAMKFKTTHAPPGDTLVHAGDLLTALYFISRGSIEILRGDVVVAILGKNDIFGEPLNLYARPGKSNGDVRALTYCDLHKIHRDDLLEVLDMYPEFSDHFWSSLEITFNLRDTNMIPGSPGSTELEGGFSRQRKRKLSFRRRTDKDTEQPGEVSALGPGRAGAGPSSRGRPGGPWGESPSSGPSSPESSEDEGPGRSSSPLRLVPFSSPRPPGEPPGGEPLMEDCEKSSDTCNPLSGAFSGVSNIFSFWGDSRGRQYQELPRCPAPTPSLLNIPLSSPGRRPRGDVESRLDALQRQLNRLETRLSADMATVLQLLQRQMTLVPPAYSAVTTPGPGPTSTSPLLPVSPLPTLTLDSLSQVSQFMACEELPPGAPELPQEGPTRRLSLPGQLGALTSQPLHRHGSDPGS

| Compound | hERG current change (%, negative = inhibition) at 10uM |
| --- | --- |
| Clc1ccc(C(CCN2CCCC2)Cc2ccccc2)cc1 (stereo not shown) | -62.7% |
| COc1ccccc1-n1c(-c2ccccc2)c[n+]2c1CCc1ccccc1-2.[Br-] | -74.1% |
| CSC1=NSC2=NC(=O)/C(=C\c3ccc(OC(=O)c4ccco4)cc3)C(=N)N12 | 9.54% |
| CCOC(=O)CSc1nc2ccccc2c(=O)n1-c1ccc(C)cn1 | 0.327% |
| CCn1cc(CNC(=O)C2CCC(=O)N(Cc3ccccc3F)C2)cn1 (stereo not shown) | 8.25% |
| O=C(c1ccc(Br)cc1)c1cc([N+](=O)[O-])ccc1N1CCCCC1 | -25.3% |
| Cc1cccc(NC(=S)N2CCCN(c3ncccc3[N+](=O)[O-])CC2)c1 | -16.7% |
| Cc1cc(CNC(=O)CCc2nnc(CCCCc3ccccc3)o2)nn1C | 38.1% |
| Cc1ccc(S(=O)(=O)Oc2cccc(N3C(=O)C4CC=CCC4C3=O)c2)cc1 (stereo not shown) | -17.3% |
| O=C(Nc1ccc(Cl)cn1)c1ccccc1F | -1.25% |
| COc1ccc(CC(=O)NCC2CCCN(Cc3cc(OC)cc(OC)c3)C2)cc1 (stereo not shown) | -21% |
| Nc1cc(=O)[nH]c(SCc2csc(-c3ccccc3)n2)n1 | -3.63% |
| CN(C)S(=O)(=O)N1CCC(Oc2ccc(C(=O)N3CCCCCCC3)cc2)CC1 | 10.9% |
| CCN1CCN(C(=S)c2ccc([N+](=O)[O-])cc2)CC1 | -36.9% |
| COc1cc(O)c(C(CC(=O)N2CCCCC2)c2ccc3c(c2)OCO3)c(OC)c1 (stereo not shown) | 5.41% |
| CC(=O)c1ccccc1OCc1ccc(C(=O)c2ccccc2)cc1 | -51.7% |
| COc1ccc2c(c1)CC/C(=C/c1ccncc1)C2=O | -55.2% |
| Cc1c(C(=O)Nc2ccc3c(c2)OCCO3)oc2ccc(Br)cc12 | 0.46% |
| COc1ccc2nc(Sc3c([N+](=O)[O-])nc(C)n3Cc3ccccc3)[nH]c2c1 | -12.7% |
| CN(CC(=O)Nc1ccc(F)c(F)c1F)C(=O)c1ccc(-n2cncn2)c([N+](=O)[O-])c1 | -40.6% |
| O=C(O)c1ccccc1NCCO | 33.8% |
| COc1ccc(C(=O)C2CCN(CC(=O)Nc3ccc(OC)cc3OC)CC2)cc1 | -18.1% |
| Cc1cc(Nc2ccc(F)cc2C)n2ncnc2n1 | -4.78% |
| CC(C)CC(NS(=O)(=O)c1cccc(C(=O)O)c1)C(=O)O (stereo not shown) | 44.6% |
| N#Cc1c2c(nc(N)c1-c1ccccc1)CCCCC2 | 7.02% |
| CCOC(=O)C(=CNc1cc(C)ccc1-n1cccc1)C(=O)OCC | 2.05% |
| CC1=CN2CC(O)CN=C2C=C1.Cl (stereo not shown) | -1.57% |
| COc1ccc2[nH]c(O)c(NC(C)=O)c2c1 | 1.61% |
